Bioassay records as filed in PubChem BioAssay.
This is a sample that favours compounds with a hit; in the whole collection about 5.3% have one here.
Tau FP inhib = qHTS for Inhibitors of Tau Fibril Formation, Fluorescence Polarization; Microtubule-associated protein tau (Homo sapiens), P10636; K18 P301L tau heparin fibrillization, Alexa594 FP, 6 h; Potency, µM (series often up to 57.7 µM), for the others: top-dose activity, negative = inhibition, most hits filed as inhibitors; actives 0.39% (n = 280,000); AID 1468, 2008; further: potency means the concentration at half of the fitted maximal effect; nearly all actives have a fitted effect of over 55% in size
Target sequence (P10636 561-689 P618L limits assumed): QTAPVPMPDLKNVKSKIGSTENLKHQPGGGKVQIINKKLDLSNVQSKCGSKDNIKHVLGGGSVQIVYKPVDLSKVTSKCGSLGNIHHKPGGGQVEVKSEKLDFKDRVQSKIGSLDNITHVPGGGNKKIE
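Read-out: fluorescence polarization of Alexa 594-labeled tau (0.24 uM), 555 nm excitation, 632 nm emission. Mixtures held 15 uM unlabeled K18 P301L, compound and 20 uM heparin, pH 7 acetate buffer, incubated 6 hr at 37 C.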
Tau fibril ThT = qHTS for Inhibitors of Tau Fibril Formation, Thioflavin T Binding; Microtubule-associated protein tau (Homo sapiens), P10636; recombinant tau K18 P301L, heparin-induced fibrillization, ThT fluorescence; Potency, µM (series often up to 57.4 µM), inactives show at the top dose activity, negative = inhibition, hits mostly inhibitors; actives 2.1% (n = 270,000); AID 1460, 2008; further: potency means the concentration at half of the fitted maximal effect; nearly all actives have a fitted effect of over 55% in size
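Tau K18 P301L fragment (15 uM unlabeled plus 0.24 uM Alexa 594-labeled) in 100 mM sodium acetate pH 7 with compound, fibrillization induced by 20 uM heparin for 6 hr at 37 C. Thioflavin T (30 uM) added, fluorescence read after 1 hr (ex 450, em 510 nm).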
Sfp PPTase inh = qHTS Assay for Inhibitors of Bacillus subtilis Sfp phosphopantetheinyl transferase (PPTase). AID 1490, 2009. Biochemical Sfp PPTase activity, qHTS. actives 3.5% (n = 310,000). Potency, µM, inactives show largest response in the series, negative = inhibition, actives largely listed as inhibitors;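 further: the enzyme is Sfp with the accession as filed and its product quenches rhodamine fluorescence; potency means the concentration at half of the fitted maximal effect; 0% = enzyme reaction without inhibitor and -100% = no enzyme wells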
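With Hepes-Na pH 7.6 buffer containing 10 mM MgCl2, Sfp (15 nM) modified BHQ-2-YbbR (12.5 uM) using rhodamine-CoA (5 uM). Two reads 30 minutes apart at 525/598 nm yielded each well's rate.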
JMJD2E inh = qHTS Assay for Inhibitors of Human Jumonji Domain Containing 2E (JMJD2E) | Lysine-specific demethylase 4E (Homo sapiens), B2RXH2 | JMJD2E catalytic domain, FDH-coupled NADH fluorescence (FDH is formaldehyde dehydrogenase) | Potency, µM (highest dose often 57.1 µM), inactives show at the top dose activity change, negative = inhibition, actives largely listed as inhibitors | actives 1.6% (n = 230,000) | AID 2147, 2009; active means well fitted inhibition curve with a large enough effect, not every such curve was filed as active; inconclusive means small, poorly fitted or top-dose-only effect, or another doubt; inactive means no such curve, though single readings can be large or run the other way;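 further: potency means the concentration at half of the fitted maximal effect; 0% = wells with enzyme and -100% = buffer wells without enzyme; nearly all actives have a fitted effect of over 50% in size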
Target sequence (B2RXH2 1-337 limits assumed): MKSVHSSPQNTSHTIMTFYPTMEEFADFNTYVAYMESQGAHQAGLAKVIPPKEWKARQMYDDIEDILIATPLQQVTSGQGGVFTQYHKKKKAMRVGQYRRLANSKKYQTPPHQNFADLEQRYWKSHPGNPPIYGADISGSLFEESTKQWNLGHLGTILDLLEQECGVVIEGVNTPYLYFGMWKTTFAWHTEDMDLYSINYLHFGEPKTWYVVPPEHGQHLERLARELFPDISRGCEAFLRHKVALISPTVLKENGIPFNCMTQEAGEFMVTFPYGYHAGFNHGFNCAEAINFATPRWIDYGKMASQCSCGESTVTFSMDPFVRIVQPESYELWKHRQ
FBPA coupling cs = qHTS Assay for Inhibitors of Fructose-1,6-bisphosphate Aldolase from Giardia Lamblia: Coupling assay counterscreen. actives 0.67% (n = 290,000). AID 2472, 2010. activity change, negative = inhibition, % at 58.2 µM, hits read low. coupling enzyme system counterscreen, AmpLite Red fluorescence; in the data active means activity change below about -30%
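Final compound at 57.5 uM, incubated 10 min at RT with coupling enzyme reagent (glyceraldehyde-3-phosphate), then 20 min with substrate and AmpLite Red detection. Fluorescence read at 525/598 nm; tests interference with the coupling assay, not aldolase inhibition.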
Tau fluor counter = Counterscreen qHTS for Inhibitors of Tau Fibril Formation, Fluorescence Polarization; tau K18 P301L (four-repeat tau fragment) Alexa594 fluorescence, heparin fibrillization; AID 1463, 2008; actives 0.93% (n = 280,000); Potency, µM (doses to about 57.7 µM), without a hit: top-dose activity change, negative = decrease; further: potency means the concentration at half of the fitted maximal effect; nearly all actives have a fitted effect of over 55% in size
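Human K18 P301L tau (15 uM unlabeled plus 0.24 uM Alexa 594-labeled, final) in 100 mM sodium acetate pH 7 was mixed with compound and 20 uM heparin and incubated 6 hr at 37 C.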
The depositor's hits bear a star; u = inconclusive; x = no result shown; [ ] = another dose, or the depositor's remark. Unless noted, the call rests on the fitted dose curve; in most records, active means well fitted curve in the direction sought with a large enough effect; inconclusive means small, poorly fitted or top-dose-only effect, or another doubt; inactive means no such curve, though single readings can be large; an effect the other way counts as inactive or inconclusive. Unless noted, on the % scale 0 is the no-effect control and ±100 the full control effect.

SMILES	Tau FP inhib	Tau fibril ThT	Sfp PPTase inh	JMJD2E inh	FBPA coupling cs	Tau fluor counter
CCOCCCn1c(=S)[nH]c2cc(C(=O)N3CCOCC3)ccc2c1=O	-6%	14%	79µM*	4%	10	4%
O=C(Nc1cccc(C(F)(F)F)c1)Nc1cc(Cl)ccc1C(=O)O	x	x	10%	x	0	x
Cc1ccc(-c2nn3c(-c4ccco4)nnc3c3ccccc23)cc1S(=O)(=O)NCC1CCCO1 (stereo not given)	0%	-7%	50µM*	3%	-1	2%
O=C1c2ccccc2N2C(=O)c3ccccc3C2N1O (stereo not given)	6%	-6%	10%	u	1	-8%
CCCCNC(=O)CCCn1c(=O)c2ccccc2n(CC(=O)Nc2ccccc2OCC)c1=O	-2%	0%	x	x	x	-6%
CN1C(=O)CSc2ccc(NC(=O)NCCC3=CCCCC3)cc21	u	-27%	-1%	4%	5	14µM*[quencher]
Cc1ccc(S(=O)(=O)NCc2ccc3[nH]c(C)cc3c2)cc1	7%	-20%	14%	-2%	-8	u
c1ccc(C2=Nc3ccccc3SC2c2nc3ccccc3[nH]2)cc1 (stereo not given)	-6%	u	40µM*	u	-4	u
COc1ccc(NC(=S)NNc2ccc([N+](=O)[O-])cc2S(=O)(=O)Nc2ccc(C)cc2C)cc1	-5%	32µM*	40µM*	u	-2	14µM*[quencher]
NC(CSSCC(N)C(=O)O)C(=O)O (stereo not given)	x	x	7%	x	-9	x
CN1/C(=C\C(=O)c2cccnc2)Sc2ccccc21	4%	u	22µM*	-1%	-13	-5%
CCCc1sc(N/N=C/c2ccccn2)nc1-c1ccc(F)cc1	0%	u	-10%	-5%	-10	u
O=c1cc(-c2ccccc2)oc2cc(O)c(O)cc12	1%	u	-3%	28µM*	1	u
O=c1/c(=C\c2cccc(O)c2)sc2nc(-c3ccccc3)c(-c3ccccc3)n12	25µM*	11µM*	-20%	12%	-1	u
Cc1ccc(-n2c(N)c(C(N)=O)sc2=S)cc1	-14%	u	0.32µM*	-21%	-3	-11%
CCN(CC)S(=O)(=O)c1cccc(NC(=O)C2SC(=Nc3ccc(C)cc3C)C(C(=O)NC(C)COC)=C2N)c1 (stereo not given)	0%	-14%	8%	0%	-1	25µM*[quencher]
CC(C)COc1ccc(/C=C2/Sc3ccccc3C2=O)cc1	12%	4.5µM*	-21%	0%	-3	-5%
COC(=O)/C=C1\OC(c2ccccc2)=CC1=O	-10%	25µM*	20µM*	0%	3	-1%
COc1cc(SC)ccc1C(=O)N1CCN(c2ccc(O)cc2)CC1	-3%	u	56µM*	u	-5	-14%
CCCC[C@@H](C)/C=C(C)/C=C(\C)C(=O)NC1=C[C@@](O)(/C=C/C=C/C=C/C(=O)NC2=C(O)CCC2=O)[C@@H]2O[C@@H]2C1=O	x	x	u	x	1	x
COc1ccc(NC(=O)c2ccc(=O)[nH]c2)cc1S(=O)(=O)N1CCCCC1	5%	5%	-4%	7%	2	12%
CCN(CC)CCOC(=O)C1(c2ccccc2)CCOCC1	-5%	2%	6%	5%	-1	-4%
COc1ccc(Cl)cc1C(Nc1cccnc1)c1ccc2cccnc2c1O (stereo not given)	u	28µM*	-15%	14µM*	-6	-21%
CNS(=O)(=O)c1cn(CC(=O)N2CCN(c3ccc(C(C)=O)cc3)CC2)cc1S(=O)(=O)NC	1%	-6%	x	x	x	-4%
COc1ccccc1C(=O)NC(=S)Nc1ccc(N2CCOCC2)c(Cl)c1	-15%	u	32µM*	-2%	1	u
SMILES	Tau FP inhib	Tau fibril ThT	Sfp PPTase inh	JMJD2E inh	FBPA coupling cs	Tau fluor counter
Cc1ccc(C(C)CCN2CCC(n3nccc3NC(=O)c3ccccc3)CC2)o1 (stereo not given)	x	x	-23%	x	0	x
O=C(O)CN1C(=O)/C(=C\c2cccc(OC(=O)c3ccco3)c2)SC1=S	x	x	-9%	x	14	x
NC1=C(O)C(=O)C(c2ccccc2)O1 (stereo not given)	-10%	u	-8%	16µM*	-4	-13%
CCOC(=O)c1ccc(-n2c(CCC(=O)O)ccc2-c2ccccc2)cc1O	-3%	u	x	x	x	-8%
Cc1cc(/C=C2\SC(=O)N(C)C2=O)c(C)n1-c1ccc(O)cc1	x	x	-20%	x	-2	x
CC(/C=N/n1c(-c2ccc(Cl)cc2)n[nH]c1=S)=C\c1ccco1	-1%	u	-29%	-4%	0	-26%
CCOC(=O)c1c(NC(C)=O)sc2c1CCC(C=O)=C2Sc1ccccc1	u	14µM*	50µM*	-7%	0	u
CCOC(=O)c1c(C)[nH]c(C)c1S(=O)(=O)N(C)CC(=O)Nc1ccc(C)cc1C	-4%	-7%	x	x	x	-6%
Cc1ccc(-c2nc3sc(C(N)=O)c(N)c3c3c2CCCC3)cc1	9%	5%	40µM*	1%	9	10%
COc1cc(/C=N/NC(=S)Nc2cccc(S(=O)(=O)N(C)C)c2)cc(OC)c1O	u	u	-2%	u	-5	u
COc1ccc(S(=O)(=O)N(C(C)=O)c2ccc3oc(=O)sc3c2)cc1	-14%	u	10µM*	-19%	-1	-16%
Cn1c(=O)c2c(nc(N/N=C/c3ccc(OC(=O)c4ccco4)cc3)n2Cc2ccccc2Cl)n(C)c1=O	10%	u	-15%	4%	0	7.9µM*[quencher]
Cc1ccc(SCC(Cc2ccccc2)N2CCN(C)CCC2=O)cc1 (stereo not given)	x	x	21%	x	1	x
CCOC(=O)c1ccc(Nc2ncnc3nc[nH]c23)cc1	-2%	-5%	11%	u	2	-8%
